Results on 25 molecules are retold here after PubChem BioAssay AID743279 (National Center for Advancing Translational Sciences (NCATS), 2014).

About 17,000 (4.7%) of roughly 360,000 compounds were called active. Another 5% or so got no clear call; they are omitted. Only a selection was taken, and actives are over-represented in it overall. A number with no mark means an inactive call. Rule as the data show it: active = activity change below about -50%; inconclusive = mostly about -30% to -49%; inactive = weaker than that.
% is scaled to controls: 0 for no effect and ±100 for the full control effect.

The nature of this assay: qHTS for Inhibitors of Inflammasome Signaling: IL-1-beta AlphaLISA Primary Screen. The conditions noted are these: THP-1 LPS/ATP IL-1B secretion, 16 h, at 57.5 µM, hits give low values. The text has this:
Inflammasomes are a set of intracellular multi-protein complexes that enable autocatalytic activation of inflammatory caspases and drive the innate immune response to counter harmful agents. […] A qHTS assay, based on AlphaLISA technology, was developed to screen the Molecular Libraries Small Molecule Repository (MLSMR) to look for novel inflammasome inhibitors. The assay detects IL-1B using AlphaLISA anti-IL-1B acceptor and donor beads. A decreased emission signal, indicating reduced IL-1B secretion, is the desired outcome for this assay. NIH Chemical Genomics Center [NCGC] NIH Molecular Libraries Probe Centers Network [MLPCN] MLPCN Grant: MH095513 Assay Provider: Shyam Biswal Ph.D., Johns Hopkins University Immunity. 2012 Jul 27;37(1):85-95. PMID: 22819042 [2] Curr Pharm Des. 2012;18(16):2320-8. PMID: 22390695
Three microliters containing 3000 THP-1 cells were dispensed into the wells of solid, white, tissue culture treated Greiner 1,536-well plates. Library compounds and positive control, Glyburide, were pin-transferred (23 nL) by a Kalypsys pin-tool equipped with a 1,536-pin array, resulting in final compound concentration ranges of 2.5 nM to 57.5 uM. After 1 hr of cell culture incubation (37 °C, 5% CO2), 1 microL of 1 microg/mL lipopolysaccharide (250 ng/mL, final) and 5 mM ATP (1.25 mM, final) were added to stimulate the cells. After 16 hr of cell culture incubation with the compounds, 1.5 uL of anti-IL-1B acceptor beads (6 ug/mL, final) and biotinylated antibody (0.6 nM, final) were added to the plate, followed by a 1 hr incubation at ambient temperature. To detect the secreted IL-1B, 1.5 uL of AlphaLISA SA-Donor beads (24 ug/mL, final) were added, followed by 30 min of incubation in the dark at ambient temperature. The AlphaLISA signal was read by a PerkinElmer EnVision plate reader with an ultrasensitive luminescence detector and 1536 Plate HTS AlphaScreen aperture (excitation of 680nm and emission of 615nm).
As for `CCC/C(=N\O)c1c[nH]c2ccccc12`, the activity change was 23.8%. As for `Cn1c(C(=O)N2CCC(C(=O)N3CCC4(CC3)OCCO4)CC2)cc2sccc21`, the activity change is -11.3%.

As for `CNP1(NC)=Nc2nn(-c3ccccc3)c(N)c2C(c2ccccc2)=N1`, the activity change was -24.6%. The same measure for `C=C(C)C1(CCCC)C(=O)NC(=S)NC1=O`: 11.5%. As to `CCOC(=O)CNC(=O)N1Cc2cc(N3CCCCC3)ccc2-n2nncc2C1`, the activity change was -5.99%.

Regarding `COC(=O)[C@@H]1C(OC(=O)c2ccccc2)CC2CCC1N2C` (stereo not given in full), the activity change is -10.2%. The same measure for `COC(=O)C1=C(c2ccccc2)C[C@@H]2CC[C@H]1N2C(=O)N1CCCCC1`: -19.1%; for `COc1ccc2c(c1)NP(=S)(c1ccccc1)N2` (stereo not given): -12.5%. As for `CC12CCC(O)CC1CCC1C2CCC2(C)C(C(=O)CC(O)C(F)(F)F)CCC12` (stereo not given), the activity change is 15.6%. For `COc1ccc(-c2nn(CCC#N)cc2C(=O)O)cc1`, the activity change is 10.5%. The same measure for `O=c1[nH]c(=S)n(C2CC2)c(O)c1/C=N/N1CCOCC1`: 33.5%; for `C[N+]1(C)CCOC(O)(c2ccc(-c3ccc(C4(O)C[N+](C)(C)CCO4)cc3)cc2)C1` (stereo not given): 7.41%; for `Cn1cc(C(=O)OCC(=O)N2CCCC2)c2ccccc21`: -12.4%. The same measure for `CC12CCC3C(CCC4CC(=O)CCC43C)C1CC(=NO)C2=O` (stereo not given): -101% (active); for `C[C@]12CCC3C(CC[C@H]4[C@H](O)[C@H](O)CC[C@]34C)C1CCC2=O` (stereo not given in full): 8.07%. The same measure for `C[C@]12CCC3C(CC[C@H]4C[C@@H](O)CC[C@]34C)C1C[C@@H](O)[C@H]2O` (stereo not given in full): 24.7%; for `O=c1c2ccccc2[nH]c(=S)n1-c1cccc(Cl)c1`: 25.2%; for `CCn1cc(CN2CCCC(C(=O)c3cccc(C(F)(F)F)c3)C2)cn1` (stereo not given): 10.1%. Regarding `COc1ccc(CCn2c(O)c(C=NCCCn3ccnc3)c(=O)[nH]c2=O)cc1OC`, the activity change is 43.4%. The same measure for `CCCCCCCCCCCCn1ccc(=N)cc1`: -100% (active); for `CCOC(=O)C1SC2(C(F)(F)C(F)F)CC1(O)c1c(c(OC)c3occc3c1OC)O2` (stereo not given): 0%. The same measure for `CC(C)(C)[C@]1(O)C[C@@H]2OC(=O)C[C@@]23C(=O)O[C@@H]2OC(=O)[C@H](O)[C@]213`: -4.02%; for `COCc1cc(OC(=O)N(C)C)nc(-c2ccc(C)c(Cl)c2)n1`: -2.68%; for `C[C@]12CCCCC1=CC(=O)C1C2CC[C@@]2(C)C1C[C@@H](F)[C@@H]2O` (stereo not given in full): 0.0265%.

Consider `CC(C)c1ccc(OCC(=O)N2CCCN(C)CC2)cc1`, for which the activity change is -17.5%.
